The source of these data is PubChem BioAssay (NCI).

Compounds without any hit were thinned out: in the full panel of roughly 83,000, 20% have a hit.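 Cells were grown in 96-well plates and exposed to the test compound at a single concentration for 48 hours; results are reported as percent growth, with values below 10 considered active.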 A number with no mark means an inactive call. Activity calls are given as the source filed them.

Among the test systems are SR leukemia; RPMI-8226 leukemia; OVCAR-8 ovarian; OVCAR-5 ovarian; OVCAR-4 ovarian; SK-OV-3 ovarian; IGROV1 ovarian; OVCAR-3 ovarian; HS 578T breast; NCI/ADR-RES ovarian; T-47D breast; BT-549 breast; MDA-MB-435 melanoma; SW-620 colon; MCF7 breast; HCT-116 colon; HCC-2998 colon; KM12 colon.
Holding throughout (experiment): NCI-60 one-dose screen, 48 h (100 = growth as untreated, 0 = no growth, -100 = all killed)
Holding throughout (conditions): 10 µM unless noted

Turning to `CCN1C(=S)N(CC)C2C1NC(=S)N2/N=C/C=C/c1ccccc1OC` (configuration not stated), the growth in the assay with SR leukemia was 15.2%; in the assay with RPMI-8226 leukemia, 24.6%; in the assay on OVCAR-8 ovarian, 12.5%; with OVCAR-5 ovarian, 27.2%; with OVCAR-4 ovarian, 44.2%; with SK-OV-3 ovarian it was 35%. Also, the growth in the assay with IGROV1 ovarian is 19.5%; in the assay on OVCAR-3 ovarian it was -48% (active); in the assay on HS 578T breast, 16.3%; in the assay with NCI/ADR-RES ovarian, -9.38% (active); in the assay with T-47D breast, 59.4%; in the assay on BT-549 breast, 13.5%. For the same compound, the growth was -42.8% (active) with MDA-MB-435 melanoma; 23.8% in the assay with SW-620 colon; 17.9% in the assay on MCF7 breast; 13.6% in the assay with HCT-116 colon; 11.6% with HCC-2998 colon; 15% with KM12 colon.

Turning to `Cc1ccccc1CNc1c2ccccc2nc2ccccc12`, the growth in the assay with SR leukemia was 2.71% (active); in the assay with RPMI-8226 leukemia it was -8.88% (active); in the assay on OVCAR-8 ovarian, 21%; with OVCAR-5 ovarian, 36.7%; in the assay on OVCAR-4 ovarian it was 32.9%; with SK-OV-3 ovarian it was 40.8%. For the same compound, the growth in the assay on IGROV1 ovarian was 14.8%; with OVCAR-3 ovarian it was 31.3%; in the assay with HS 578T breast, 35.7%; in the assay with NCI/ADR-RES ovarian, 24.9%; with T-47D breast, 24.6%; in the assay on BT-549 breast it was 55.9%. Further, the growth is 23.9% in the assay on MDA-MB-435 melanoma; 13.8% with SW-620 colon; 6.93% (active) in the assay with MCF7 breast; 7.9% (active) with HCT-116 colon; 16.2% in the assay on HCC-2998 colon; 16.9% in the assay with KM12 colon.

For the compound `CC(C)c1ccc(NC(=O)Nc2ccc(NC(=O)c3ccccc3N)cc2)cc1`, the growth was 17.9% in the assay on SR leukemia; -0.137% (active) in the assay on RPMI-8226 leukemia; 61.5% in the assay on OVCAR-8 ovarian; 60.5% in the assay on OVCAR-5 ovarian; 59.4% with OVCAR-4 ovarian; 46.8% with SK-OV-3 ovarian. Also, the growth with IGROV1 ovarian was 72.6%; with OVCAR-3 ovarian it was 49%; with HS 578T breast, -3.9% (active); with NCI/ADR-RES ovarian it was 89.5%; in the assay with T-47D breast it was 38.2%; in the assay on BT-549 breast, 77%. Also, the growth in the assay with MDA-MB-435 melanoma was 46.5%; in the assay with SW-620 colon, 54.1%; in the assay with MCF7 breast, 31.6%; in the assay on HCT-116 colon, 51.8%; in the assay on HCC-2998 colon it was 23.5%; with KM12 colon, 29.8%.

Regarding `COc1ccc(OC)c(Nc2nnc(-c3ccc(Cl)cc3)o2)c1`, the growth in the assay on SR leukemia is 79.7%; in the assay with RPMI-8226 leukemia it was 90.4%; with OVCAR-8 ovarian, 85.5%; in the assay on OVCAR-5 ovarian it was 82.4%; in the assay on OVCAR-4 ovarian it was 10.5%; with SK-OV-3 ovarian it was 90.7%. Also, the growth with IGROV1 ovarian is 81.1%; in the assay with OVCAR-3 ovarian, 31.8%; in the assay with HS 578T breast it was 51.4%; in the assay on NCI/ADR-RES ovarian it was 71.9%; with T-47D breast it was 59.9%; in the assay on BT-549 breast, 81.9%. Besides, the growth with MDA-MB-435 melanoma was 84.6%; with SW-620 colon it was 86.2%; in the assay on MCF7 breast, 91.6%; with HCT-116 colon, 31.1%; with HCC-2998 colon it was 104%; in the assay with KM12 colon it was 66.4%.

Regarding `O=C(CCCCNC(=O)c1cc(=O)c(O)co1)Nc1ccccc1`, the growth with SR leukemia was 14.3%; in the assay on RPMI-8226 leukemia, 50.4%; in the assay on OVCAR-8 ovarian, 93.6%; in the assay on OVCAR-5 ovarian it was 119%; in the assay with OVCAR-4 ovarian it was 79.3%; in the assay with SK-OV-3 ovarian, 119%. Further, the growth with IGROV1 ovarian was 99%; with OVCAR-3 ovarian it was 47.4%; with HS 578T breast, 92.9%; with NCI/ADR-RES ovarian, 87%; with T-47D breast, 34.6%; in the assay on BT-549 breast, 98.4%. The growth was 98.1% in the assay with MDA-MB-435 melanoma; 45.8% with SW-620 colon; 66.1% in the assay with MCF7 breast; 30% in the assay on HCT-116 colon; 110% in the assay with HCC-2998 colon; 99.7% with KM12 colon.

As for `c1ccc2cc(Cn3c[n+](Cc4ccc5ccccc5c4)c4ccccc43)ccc2c1`, the growth in the assay on SR leukemia was -66.7% (active); in the assay on RPMI-8226 leukemia it was -53.6% (active); in the assay on OVCAR-8 ovarian, -47.9% (active); with OVCAR-5 ovarian, 22.3%; in the assay on OVCAR-4 ovarian it was -14.9% (active); in the assay on SK-OV-3 ovarian, -0.377% (active). Also, the growth in the assay with IGROV1 ovarian was -42.4% (active); with OVCAR-3 ovarian it was -50.8% (active); in the assay with HS 578T breast, 3.56% (active); with NCI/ADR-RES ovarian, 91.2%; with T-47D breast, -8.43% (active); in the assay on BT-549 breast it was -82.7% (active). Besides, the growth in the assay on MDA-MB-435 melanoma was -52.6% (active); in the assay with SW-620 colon it was -3% (active); in the assay with MCF7 breast it was -30.2% (active); with HCT-116 colon it was -90.6% (active); in the assay on HCC-2998 colon, -53.3% (active); in the assay on KM12 colon, -85.9% (active).

For the compound `COc1ccc(/C=C/C(=O)c2ccc(Nc3nc(Nc4ccc(F)cc4)nc(Nc4ccc(Cl)cc4)n3)cc2)cc1`, the growth was -2.35% (active) with SR leukemia; 58.5% in the assay with RPMI-8226 leukemia; 97.1% in the assay with OVCAR-8 ovarian; 111% in the assay on OVCAR-5 ovarian; 98% in the assay on OVCAR-4 ovarian; 122% in the assay with SK-OV-3 ovarian. Besides, the growth in the assay with IGROV1 ovarian was 81.2%; in the assay on OVCAR-3 ovarian, 113%; with HS 578T breast, 101%; with NCI/ADR-RES ovarian, 92.4%; in the assay on T-47D breast it was 67.3%; in the assay on BT-549 breast, 116%. Also, the growth with MDA-MB-435 melanoma was 97.3%; in the assay with SW-620 colon, 104%; in the assay with MCF7 breast, 72.2%; in the assay with HCT-116 colon, 91.8%; with HCC-2998 colon it was 51.3%; with KM12 colon it was 166%.

As to `Cc1ccc(C)c2c1C(O)(C#Cc1ccccc1)c1ccccc1C2(O)C#Cc1ccccc1` (configuration not stated), the growth in the assay with SR leukemia was 123%; in the assay with RPMI-8226 leukemia it was 18.9%; with OVCAR-8 ovarian, 59.3%; in the assay with OVCAR-5 ovarian, 81.3%; in the assay on OVCAR-4 ovarian, 47.7%; with SK-OV-3 ovarian, 75%. Further, the growth is -12.5% (active) in the assay with IGROV1 ovarian; 63.3% in the assay with OVCAR-3 ovarian; 72.5% with HS 578T breast; 71.1% with NCI/ADR-RES ovarian; 38.5% in the assay with T-47D breast; 68% in the assay with BT-549 breast. The growth in the assay on MDA-MB-435 melanoma was 47.9%; in the assay on SW-620 colon, 53.5%; with MCF7 breast, 28.9%; in the assay on HCT-116 colon it was 43.3%; in the assay with HCC-2998 colon, 87.4%; in the assay on KM12 colon it was 50.1%.

Take `O=C(CCl)Nc1ccc2c(Nc3cc(O)ccc3Cl)ncnc2c1`: the growth in the assay on SR leukemia was -22.5% (active); with RPMI-8226 leukemia, -45.9% (active); with OVCAR-8 ovarian, -33.9% (active); with OVCAR-5 ovarian, -74.7% (active); with OVCAR-4 ovarian it was -65.2% (active); with SK-OV-3 ovarian, -4.95% (active). Also, the growth was -71.2% (active) in the assay with IGROV1 ovarian; -83.4% (active) in the assay with OVCAR-3 ovarian; 4.71% (active) in the assay with HS 578T breast; -39.8% (active) with NCI/ADR-RES ovarian; -52.4% (active) with T-47D breast; -78.5% (active) in the assay with BT-549 breast. The growth was -69.4% (active) with MDA-MB-435 melanoma; -60.6% (active) in the assay on SW-620 colon; -57.9% (active) in the assay on MCF7 breast; -74.5% (active) in the assay with HCT-116 colon; -3.99% (active) with HCC-2998 colon; -64.7% (active) in the assay with KM12 colon.
